# Results from the supplement of paper PMC6992640.
# ± gives the standard deviation of the averaged measurements.
# Experiments:
# [1] = system: HCI11 (cells of an ER-positive luminal breast cancer xenograft); experiment: cell viability (% of vehicle); higher = less cytotoxic; conditions: 10 µM; 72 h
# [2] = system: HCI16 (cells of a triple-negative basal-like breast cancer xenograft); experiment: as above; conditions: 10 µM; 72 h
# [3] = system: UCD52 (cells of a triple-negative basal-like breast cancer xenograft); experiment: as above; conditions: 10 µM; 72 h
# [4] = system: HCI01 (cells of a triple-negative basal-like breast cancer xenograft); experiment: cell viability of combination (% of vehicle); higher = less cytotoxic; conditions: 1 µM; 72 h; partner dose: 10 nM
# Description: (§1)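 PDX cells were treated for 72 h with each drug at 1 µM plus carfilzomib (10 nM; 100 nM for WHIM2). Luciferase viability is expressed as percent of vehicle.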
# [5] = system: UCD52; experiment: as above; conditions: 1 µM; 72 h; partner dose: 10 nM
# Description: as §1
# [6] = system: HCI09 (cells of a triple-negative luminal androgen receptor type breast cancer xenograft); experiment: cell viability (% of vehicle); higher = less cytotoxic; conditions: 10 µM; 72 h
# [7] = system: HCI13 (cells of an ER-positive luminal breast cancer xenograft); experiment: as above; conditions: 10 µM; 72 h
# [8] = system: WHIM2 (cells of a triple-negative basal-like breast cancer xenograft); experiment: as above; conditions: 10 µM; 72 h
# [9] = system: HCI03 (cells of an ER-positive luminal breast cancer xenograft); experiment: as above; conditions: 10 µM; 72 h
smiles,measurement,setting,value
CNC(=O)c1ccccc1Sc1ccc2c(C=Cc3ccccn3)n[nH]c2c1,cell viability,[1],158
same,cell viability,[2],150
same,cell viability,[3],191 ± 4.7
CC(C)CC(NC(=O)CNC(=O)c1cc(Cl)ccc1Cl)B(O)O (centres undefined) + CC(C)C[C@H](NC(=O)[C@H](CCc1ccccc1)NC(=O)CN1CCOCC1)C(=O)N[C@@H](Cc1ccccc1)C(=O)N[C@@H](CC(C)C)C(=O)[C@@]1(C)CO1 [Carfilzomib],cell viability of combination,[4],43.7
same,cell viability of combination,[5],19.8
CCOC(=O)C1=C(COCCN)NC(C)=C(C(=O)OC)C1c1ccccc1Cl (centres undefined) [Amlodipine] + CC(C)C[C@H](NC(=O)[C@H](CCc1ccccc1)NC(=O)CN1CCOCC1)C(=O)N[C@@H](Cc1ccccc1)C(=O)N[C@@H](CC(C)C)C(=O)[C@@]1(C)CO1 [Carfilzomib],cell viability of combination,[4],113
same,cell viability of combination,[5],62.5
"O=C(CCCCCCC(=O)Nc1ccccc1)NO [Vorinostat (SAHA, MK0683)]",cell viability,[6],46.1 ± 37
same,cell viability,[1],21.7
same,cell viability,[7],61 ± 23
same,cell viability,[8],47.5 ± 4.1
CC(NCc1ccc(OCc2cccc(F)c2)cc1)C(N)=O.CS(=O)(=O)O (centres undefined) [Safinamide Mesylate],cell viability,[1],161
same,cell viability,[7],191 ± 36
same,cell viability,[3],190 ± 11
same,cell viability,[8],184 ± 45
COc1cc(C(=O)NS(=O)(=O)c2ccccc2C)ccc1Cc1cn(C)c2ccc(NC(=O)OC3CCCC3)cc12 [Zafirlukast] + CC(C)C[C@H](NC(=O)[C@H](CCc1ccccc1)NC(=O)CN1CCOCC1)C(=O)N[C@@H](Cc1ccccc1)C(=O)N[C@@H](CC(C)C)C(=O)[C@@]1(C)CO1 [Carfilzomib],cell viability of combination,[4],83.2
same,cell viability of combination,[5],65
Cl.O.O=C1Cc2cc(CCN3CCN(c4nsc5ccccc45)CC3)c(Cl)cc2N1 [Ziprasidone hydrochloride monohydrate] + CC(C)C[C@H](NC(=O)[C@H](CCc1ccccc1)NC(=O)CN1CCOCC1)C(=O)N[C@@H](Cc1ccccc1)C(=O)N[C@@H](CC(C)C)C(=O)[C@@]1(C)CO1 [Carfilzomib],cell viability of combination,[4],79.6
same,cell viability of combination,[5],64.2
Nc1nc2ccc(OC(F)(F)F)cc2s1 [Riluzole],cell viability,[9],158
same,cell viability,[1],162
same,cell viability,[7],161 ± 27
same,cell viability,[2],139
same,cell viability,[3],175 ± 15
same,cell viability,[8],145 ± 7.3
Oc1ccc(C=Cc2cc(O)cc(O)c2)cc1 [Resveratrol],cell viability,[6],196 ± 110
same,cell viability,[2],174
same,cell viability,[8],191 ± 54
CC1(C)Cc2c(-c3ccccc3)c(-c3ccc(Cl)cc3)c(CC(=O)O)n2C1 [Licofelone] + CC(C)C[C@H](NC(=O)[C@H](CCc1ccccc1)NC(=O)CN1CCOCC1)C(=O)N[C@@H](Cc1ccccc1)C(=O)N[C@@H](CC(C)C)C(=O)[C@@]1(C)CO1 [Carfilzomib],cell viability of combination,[4],83.7
same,cell viability of combination,[5],64.7
CC(C)(C)c1ccc(C(O)CCCN2CCC(C(O)(c3ccccc3)c3ccccc3)CC2)cc1 (centres undefined) [Terfenadine] + CC(C)C[C@H](NC(=O)[C@H](CCc1ccccc1)NC(=O)CN1CCOCC1)C(=O)N[C@@H](Cc1ccccc1)C(=O)N[C@@H](CC(C)C)C(=O)[C@@]1(C)CO1 [Carfilzomib],cell viability of combination,[4],77.1
same,cell viability of combination,[5],64.9
CN(C)c1ccc(C(=C2C=CC(=[N+](C)C)C=C2)c2ccc(N(C)C)cc2)cc1.[Cl-] [Crystal Violet] + CC(C)C[C@H](NC(=O)[C@H](CCc1ccccc1)NC(=O)CN1CCOCC1)C(=O)N[C@@H](Cc1ccccc1)C(=O)N[C@@H](CC(C)C)C(=O)[C@@]1(C)CO1 [Carfilzomib],cell viability of combination,[4],68
same,cell viability of combination,[5],32.3
COc1cc2nccc(Oc3ccc(NC(=O)NC4CC4)c(Cl)c3)c2cc1C(N)=O [Lenvatinib (E7080)] + CC(C)C[C@H](NC(=O)[C@H](CCc1ccccc1)NC(=O)CN1CCOCC1)C(=O)N[C@@H](Cc1ccccc1)C(=O)N[C@@H](CC(C)C)C(=O)[C@@]1(C)CO1 [Carfilzomib],cell viability of combination,[4],97.9
same,cell viability of combination,[5],38.2
C=CC(=O)Nc1cc(Nc2nccc(-c3cn(C)c4ccccc34)n2)c(OC)cc1N(C)CCN(C)C + CC(C)C[C@H](NC(=O)[C@H](CCc1ccccc1)NC(=O)CN1CCOCC1)C(=O)N[C@@H](Cc1ccccc1)C(=O)N[C@@H](CC(C)C)C(=O)[C@@]1(C)CO1 [Carfilzomib],cell viability of combination,[4],59.8
same,cell viability of combination,[5],53.7
CC1CC(=O)NN=C1c1ccc(NN=C(C#N)C#N)cc1 (centres undefined) [Levosimendan] + CC(C)C[C@H](NC(=O)[C@H](CCc1ccccc1)NC(=O)CN1CCOCC1)C(=O)N[C@@H](Cc1ccccc1)C(=O)N[C@@H](CC(C)C)C(=O)[C@@]1(C)CO1 [Carfilzomib],cell viability of combination,[4],74.1
same,cell viability of combination,[5],61.5
CC[C@@]1(O)C(=O)OCc2c1cc1n(c2=O)Cc2cc3c(CN(C)C)c(O)ccc3nc2-1 [Topotecan] + CC(C)C[C@H](NC(=O)[C@H](CCc1ccccc1)NC(=O)CN1CCOCC1)C(=O)N[C@@H](Cc1ccccc1)C(=O)N[C@@H](CC(C)C)C(=O)[C@@]1(C)CO1 [Carfilzomib],cell viability of combination,[4],56.9
same,cell viability of combination,[5],57.9
CCc1oc2ccccc2c1C(=O)c1cc(Br)c(O)c(Br)c1 [Benzbromarone] + CC(C)C[C@H](NC(=O)[C@H](CCc1ccccc1)NC(=O)CN1CCOCC1)C(=O)N[C@@H](Cc1ccccc1)C(=O)N[C@@H](CC(C)C)C(=O)[C@@]1(C)CO1 [Carfilzomib],cell viability of combination,[4],84.6
same,cell viability of combination,[5],63.1
COc1cc(Nc2c(C#N)cnc3cc(OCCCN4CCN(C)CC4)c(OC)cc23)c(Cl)cc1Cl [Bosutinib (SKI-606)] + CC(C)C[C@H](NC(=O)[C@H](CCc1ccccc1)NC(=O)CN1CCOCC1)C(=O)N[C@@H](Cc1ccccc1)C(=O)N[C@@H](CC(C)C)C(=O)[C@@]1(C)CO1 [Carfilzomib],cell viability of combination,[4],70.1
same,cell viability of combination,[5],35.3
CO[C@H]1C[C@@H]2CC[C@@H](C)[C@@](O)(O2)C(=O)C(=O)N2CCCC[C@H]2C(=O)O[C@H]([C@H](C)C[C@@H]2CC[C@@H](O)[C@H](OC)C2)CC(=O)[C@H](C)/C=C(\C)[C@@H](O)[C@@H](OC)C(=O)[C@H](C)C[C@H](C)/C=C/C=C/C=C/1C [Rapamycin (Sirolimus)] + CC(C)C[C@H](NC(=O)[C@H](CCc1ccccc1)NC(=O)CN1CCOCC1)C(=O)N[C@@H](Cc1ccccc1)C(=O)N[C@@H](CC(C)C)C(=O)[C@@]1(C)CO1 [Carfilzomib],cell viability of combination,[4],68.3
same,cell viability of combination,[5],49.1
Nc1ncn(C2OC(CO)C(O)C2O)c(=O)n1 (centres undefined) [5-Azacytidine] + CC(C)C[C@H](NC(=O)[C@H](CCc1ccccc1)NC(=O)CN1CCOCC1)C(=O)N[C@@H](Cc1ccccc1)C(=O)N[C@@H](CC(C)C)C(=O)[C@@]1(C)CO1 [Carfilzomib],cell viability of combination,[4],75.9
same,cell viability of combination,[5],68.2
COc1cc2c(Nc3ccc(Br)cc3F)ncnc2cc1OCC1CCN(C)CC1 [Vandetanib (ZD6474)] + CC(C)C[C@H](NC(=O)[C@H](CCc1ccccc1)NC(=O)CN1CCOCC1)C(=O)N[C@@H](Cc1ccccc1)C(=O)N[C@@H](CC(C)C)C(=O)[C@@]1(C)CO1 [Carfilzomib],cell viability of combination,[4],64.1
same,cell viability of combination,[5],39.4
CCCCCCCCCCCCCCCCOP(=O)([O-])OCC[N+](C)(C)C [Miltefosine] + CC(C)C[C@H](NC(=O)[C@H](CCc1ccccc1)NC(=O)CN1CCOCC1)C(=O)N[C@@H](Cc1ccccc1)C(=O)N[C@@H](CC(C)C)C(=O)[C@@]1(C)CO1 [Carfilzomib],cell viability of combination,[4],75.2
same,cell viability of combination,[5],71.6
